Test results: PubChem BioAssay (EPA / NIEHS)
Active and inactive are the calls of the source. How the source made its calls: active means hit-call score of the fitted dose curve at least 0.9, where 1 is the maximum; inactive means score below 0.9.

Key:
[1] = ATG_GLI_CIS: Attagene CIS-FACTORIAL HepG2 Assay for human Zinc Finger Protein GLI1 (AID 2282945); conditions: HepG2, Attagene cis-factorial reporter mRNA, GLI element; actives raise or lower the signal
Procedure, shortened: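 Bidirectional curve fits relative to DMSO, using reporter mRNA levels from RT-PCR plus capillary electrophoresis. Cells were HepG2 transiently carrying cis-regulated reporter constructs, harvested 24 h after dosing.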

[2] = molecular target: Bile acid receptor (Homo sapiens) (UniProt Q96RI1); assay: ATG_IR1_CIS: Attagene CIS-FACTORIAL HepG2 Assay for human Nuclear Receptor Subfamily 1 Group H Member 4 (NR1H4), IR1 submotif (AID 2282946); conditions: IR1 reporter transcription, actives raise or lower the signal
Procedure, shortened: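 Cells (human HepG2) carry transiently transfected cis-promoter reporter transcription units. Compounds are incubated 24 h, total RNA is reverse-transcribed and amplified, and labelled fragments are resolved by capillary electrophoresis. Curves use DMSO as baseline.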

[3] = ATG_GRE_CIS: Attagene CIS-FACTORIAL HepG2 Assay for human Glucocorticoid Response Elements (GRE) (AID 2282947); conditions: HepG2 GRE cis-reporter, Attagene multiplex mRNA; actives raise or lower the signal
Procedure, shortened: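 Transient MRTU transfection of human HepG2 liver cells; cis-regulated reporters report endogenous factors. 24 h dosing → RNA isolation → RT-PCR → 6-FAM primer extension → HpaI cut → CE fragment analysis. Bidirectional fit, DMSO negative control.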

[4] = ATG_M_32_CIS: Attagene CIS-FACTORIAL HepG2 Assay for M32 Transcription Factor (Internal Marker) (AID 2282949); conditions: HepG2 Attagene cis-factorial M32 reporter, mRNA; actives raise or lower the signal;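 further: background control marker of the multiplexed CIS panel rather than a real target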
Procedure, shortened: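 Fluorescent capillary electrophoresis peaks of HpaI-digested, FAM-labelled RT-PCR reporter products give the signal. Source: transiently transfected human liver HepG2 cells, 24 h after chemical dosing; bidirectional fitting against DMSO.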

[5] = ATG_M_06_CIS: Attagene CIS-FACTORIAL HepG2 Assay for M06 Transcription Factor (Internal Marker) (AID 2282950); conditions: HepG2 Attagene CIS-FACTORIAL M06 internal marker reporter; actives raise or lower the signal
Procedure, shortened: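 Cells (HepG2, transiently carrying cis-driven reporter units) receive chemical for 24 h before RNA isolation. Reporter cDNA is PCR-amplified, FAM-labelled by primer extension, HpaI-digested and sized on a capillary analyser.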

[6] = molecular target: Hypoxia-inducible factor 1-alpha (Homo sapiens) (UniProt Q16665); assay: ATG_HIF1a_CIS: Attagene CIS-FACTORIAL HepG2 Assay for human Hypoxia Inducible Factor 1 (HIF1A) (AID 2282951); conditions: HepG2 Attagene cis-factorial HIF1a reporter transcription; actives raise or lower the signal
Procedure, shortened: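 Cis-element reporter constructs were transiently transfected into HepG2 cells, which were treated for 24 h; reporter RNA was reverse-transcribed, amplified, labelled and resolved by capillary electrophoresis.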

[7] = molecular target: Hepatocyte nuclear factor 6 (Homo sapiens) (UniProt Q9UBC0); assay: ATG_HNF6_CIS: Attagene CIS-FACTORIAL HepG2 Assay for human Hepatocyte Nuclear Factor 6 (HNF6) (AID 2282952); conditions: HepG2 Attagene cis-factorial HNF6 reporter transcription; actives raise or lower the signal
Procedure, shortened: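 Cells are HepG2 carrying transiently transfected cis-promoter reporter units. Treatment lasts 24 h, after which reporter transcripts are reverse-transcribed, amplified, FAM-labelled and sized by capillary electrophoresis. DMSO serves as baseline.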

[8] = molecular target: Heat shock factor protein 1 (Homo sapiens) (UniProt Q00613); assay: ATG_HSE_CIS: Attagene CIS-FACTORIAL HepG2 Assay for human Heat Shock Transcription Factor 1 (HSE) (AID 2282953); conditions: HepG2 HSE cis-reporter, Attagene RNA transcription; actives raise or lower the signal
Procedure, shortened: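 Liver-derived HepG2 cells carry transiently introduced multiple reporter units governed by cis promoters. Reporter RNA measured 24 h post-dose through reverse transcription, PCR amplification, fluorescent labelling and capillary electrophoresis, normalised to DMSO.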

[9] = ATG_PBREM_CIS: Attagene CIS-FACTORIAL HepG2 Assay for human Phenobarbital-responsive Enhancer Module (PBREM) (AID 2282955); conditions: HepG2 PBREM cis-reporter, Attagene multiplexed transcription; actives raise or lower the signal
Procedure, shortened: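 Multiplexed cis-reporter readout in human hepatoma HepG2 cells; PBREM-regulated transcript quantified after 24 h exposure by fluorescent RT-PCR fragment analysis. Signal changes up or down fitted relative to DMSO.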

[10] = ATG_PXRE_CIS: Attagene CIS-FACTORIAL HepG2 Assay for human Pregnane X Receptor Element (PXRE) (AID 2282957); conditions: HepG2 Attagene CIS-FACTORIAL PXRE reporter, mRNA; actives raise or lower the signal
Procedure, shortened: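 Multiplexed cis-reporter assay in transiently transfected human HepG2 cells; 24 h chemical exposure. Reporter transcripts quantified by RT-PCR with fluorescent labeling and capillary electrophoresis.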

[11] = ATG_PPRE_CIS: Attagene CIS-FACTORIAL HepG2 Assay for human Peroxisome Proliferator-activated Response Element (PPRE) (AID 2282958); conditions: HepG2 PPRE cis-element reporter, Attagene transcription factor profiling; actives raise or lower the signal
Procedure, shortened: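 DMSO served as negative control and baseline for bidirectional curve fitting. Signal came from PPRE-regulated reporter mRNA in HepG2 cells, measured 24 h post-dosing by RT-PCR, 6-FAM primer extension and capillary electrophoresis.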

[12] = ATG_RORE_CIS: Attagene CIS-FACTORIAL HepG2 Assay for human RAR-related Orphan Receptor Element (RORE) (AID 2282959); conditions: HepG2 Attagene cis-factorial RORE reporter, mRNA; actives raise or lower the signal
Procedure, shortened: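 Transfect HepG2 with MRTUs; treat 24 h; extract RNA; RT with oligo(dT); PCR with reporter-specific primers; 6-FAM primer extension; HpaI digest 2 h at 37 C; capillary electrophoresis. Fit vs DMSO, bidirectional.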

[13] = ATG_Sox_CIS: Attagene CIS-FACTORIAL HepG2 Assay for human SRY-box transcription factor (SOX) (AID 2282960); conditions: HepG2 Attagene cis-factorial SOX reporter, mRNA; actives raise or lower the signal
Procedure, shortened: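 Fluorescence-labelled cDNA fragments from reporter transcripts, sized by CE, give the signal. Cells: HepG2, transiently transfected with cis-regulated reporter units. Exposure 24 h; DMSO negative control; bidirectional curve fitting.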

[14] = molecular target: Transcription factor Sp1 (Homo sapiens) (UniProt P08047); assay: ATG_Sp1_CIS: Attagene CIS-FACTORIAL HepG2 Assay for human Specificity Protein 1 (Sp1) (AID 2282961); conditions: HepG2 Sp1 cis-reporter transcription, actives raise or lower the signal
Procedure, shortened: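 Chemicals are dosed onto HepG2 cells transfected with multiple cis-promoter reporter constructs, and after 24 h reporter RNA is reverse-transcribed, PCR-amplified and resolved by capillary electrophoresis for fluorescence quantitation; activity is scored up or down against DMSO.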

[15] = ATG_SREBP_CIS: Attagene CIS-FACTORIAL HepG2 Assay for human Sterol Regulatory Element Binding (SREBP) (AID 2282962); conditions: HepG2 Attagene cis-factorial SREBP reporter, mRNA; actives raise or lower the signal
Procedure, shortened: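 HepG2 cells transiently transfected with multiplexed cis-element reporter units report endogenous transcription factor activity. After 24 h of chemical exposure, reporter mRNA was quantified by RT-PCR, 6-FAM labelling, HpaI digestion and capillary electrophoresis; bidirectional fits used DMSO as baseline.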

[16] = molecular target: Signal transducer and activator of transcription 3 (Homo sapiens) (UniProt P40763); assay: ATG_STAT3_CIS: Attagene CIS-FACTORIAL HepG2 Assay for human Signal Transducer and Activator of Transcription 3 (STAT3) (AID 2282963); conditions: HepG2, Attagene cis-factorial STAT3 reporter transcription; actives raise or lower the signal
Procedure, shortened: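 Endogenous STAT3-responsive cis-element activity was read in transiently transfected HepG2 cells after 24 h treatment. Reporter transcripts were quantified via RT-PCR and capillary electrophoresis, with DMSO as negative control and bidirectional curve fitting.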

[17] = ATG_TA_CIS: Attagene CIS-FACTORIAL HepG2 Assay for human TA Basal Promoter (AID 2282964); conditions: HepG2 Attagene CIS-factorial TA basal promoter reporter; actives raise or lower the signal
Procedure, shortened: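 Background internal-marker endpoint from a 52-component HepG2 cis-reporter panel. Cells treated 24 h; reporter transcripts quantified via RT-PCR and CE fluorescence against DMSO baseline.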

[18] = molecular target: Paired box protein Pax-6 (Homo sapiens) (UniProt P26367); assay: ATG_Pax6_CIS: Attagene CIS-FACTORIAL HepG2 Assay for human Paired Box 6 (PAX6) (AID 2282956); conditions: HepG2 CIS-FACTORIAL PAX6 reporter transcription, RNA readout; actives raise or lower the signal
Procedure, shortened: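 HepG2 cells transiently transfected with multiplexed cis-promoter reporter units (endogenous TF activity) were dosed for 24 h. Reporter mRNA was quantified by RT-PCR, 6-FAM labeling, HpaI digestion and capillary electrophoresis; bidirectional fitting versus DMSO baseline.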

[19] = ATG_ISRE_CIS: Attagene CIS-FACTORIAL HepG2 Assay for human Interferon Regulatory Factor 1 (IRF1) binding to an Interferon-Stimulated Response Element (ISRE) (AID 2282948); conditions: HepG2 ISRE cis-reporter (Attagene), mRNA transcription readout; actives raise or lower the signal
Procedure, shortened: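 HepG2 cells transiently transfected with multiplexed cis-promoter reporter units; after 24 h compound exposure, reporter mRNA quantified by RT-PCR, FAM labelling, HpaI digestion and capillary electrophoresis. Bidirectional fit versus DMSO baseline.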

[20] = ATG_MRE_CIS: Attagene CIS-FACTORIAL HepG2 Assay for human Metal Responsive Element (MRE) (AID 2282954); conditions: HepG2 MRE cis-reporter transcription, Attagene multiplex; actives raise or lower the signal
Procedure, shortened: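 Transient MRTU transfection of HepG2 (FuGene 6); 24 h dosing; total RNA → oligo(dT) RT, PCR, 6-FAM primer extension, HpaI cut, CE. Bidirectional fit vs DMSO.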

Measured: AC50

Sequence of Signal transducer and activator of transcription 3 (Homo sapiens) (P40763 whole entry, looked up): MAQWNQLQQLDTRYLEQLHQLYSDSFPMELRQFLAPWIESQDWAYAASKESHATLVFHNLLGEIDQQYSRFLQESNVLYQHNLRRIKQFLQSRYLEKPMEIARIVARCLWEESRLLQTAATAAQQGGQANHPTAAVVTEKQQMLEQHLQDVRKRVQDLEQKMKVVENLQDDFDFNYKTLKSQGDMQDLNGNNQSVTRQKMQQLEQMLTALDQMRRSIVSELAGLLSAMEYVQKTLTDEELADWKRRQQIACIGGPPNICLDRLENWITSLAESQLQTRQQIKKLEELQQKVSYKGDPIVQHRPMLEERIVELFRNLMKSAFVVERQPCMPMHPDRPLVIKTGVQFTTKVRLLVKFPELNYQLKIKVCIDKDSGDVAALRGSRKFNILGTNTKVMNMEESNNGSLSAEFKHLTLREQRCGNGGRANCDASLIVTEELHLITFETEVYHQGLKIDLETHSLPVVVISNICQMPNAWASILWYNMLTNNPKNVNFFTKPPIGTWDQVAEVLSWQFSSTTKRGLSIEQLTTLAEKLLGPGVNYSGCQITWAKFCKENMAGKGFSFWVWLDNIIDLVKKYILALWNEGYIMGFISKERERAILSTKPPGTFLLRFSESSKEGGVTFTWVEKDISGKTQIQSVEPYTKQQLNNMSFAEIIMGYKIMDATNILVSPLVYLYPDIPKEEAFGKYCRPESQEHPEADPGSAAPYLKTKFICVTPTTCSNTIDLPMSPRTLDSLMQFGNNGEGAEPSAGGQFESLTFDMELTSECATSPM
Sequence of Bile acid receptor (Homo sapiens) (Q96RI1 whole entry, looked up, the tested form may be a part): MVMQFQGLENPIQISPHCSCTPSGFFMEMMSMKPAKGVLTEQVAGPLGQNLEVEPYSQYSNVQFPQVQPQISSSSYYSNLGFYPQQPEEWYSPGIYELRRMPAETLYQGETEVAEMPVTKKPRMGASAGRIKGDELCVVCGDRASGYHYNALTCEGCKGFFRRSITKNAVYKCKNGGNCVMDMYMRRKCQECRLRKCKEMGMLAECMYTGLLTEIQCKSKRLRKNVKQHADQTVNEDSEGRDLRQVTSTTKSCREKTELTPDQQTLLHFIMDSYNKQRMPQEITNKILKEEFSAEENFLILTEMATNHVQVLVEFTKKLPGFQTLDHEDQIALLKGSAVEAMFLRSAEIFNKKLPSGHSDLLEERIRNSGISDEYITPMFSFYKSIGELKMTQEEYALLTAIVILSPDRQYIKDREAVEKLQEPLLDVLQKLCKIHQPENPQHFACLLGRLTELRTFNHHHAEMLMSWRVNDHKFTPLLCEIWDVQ
Sequence of Heat shock factor protein 1 (Homo sapiens) (Q00613 whole entry, looked up): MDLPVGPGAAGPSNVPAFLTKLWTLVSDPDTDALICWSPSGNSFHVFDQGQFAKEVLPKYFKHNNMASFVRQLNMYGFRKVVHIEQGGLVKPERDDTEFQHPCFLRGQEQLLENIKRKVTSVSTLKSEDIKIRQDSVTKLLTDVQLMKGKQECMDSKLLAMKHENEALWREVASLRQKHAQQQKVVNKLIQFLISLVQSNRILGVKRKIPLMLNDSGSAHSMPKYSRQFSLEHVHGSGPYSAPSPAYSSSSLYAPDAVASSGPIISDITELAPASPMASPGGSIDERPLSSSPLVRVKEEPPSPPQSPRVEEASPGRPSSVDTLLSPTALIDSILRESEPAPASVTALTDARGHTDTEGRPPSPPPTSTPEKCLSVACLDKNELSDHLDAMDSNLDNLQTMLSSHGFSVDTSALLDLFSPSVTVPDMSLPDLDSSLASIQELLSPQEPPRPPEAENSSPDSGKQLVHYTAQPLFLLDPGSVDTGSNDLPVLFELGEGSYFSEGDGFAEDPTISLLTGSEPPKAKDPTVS
Sequence of Hepatocyte nuclear factor 6 (Homo sapiens) (Q9UBC0 whole entry, looked up): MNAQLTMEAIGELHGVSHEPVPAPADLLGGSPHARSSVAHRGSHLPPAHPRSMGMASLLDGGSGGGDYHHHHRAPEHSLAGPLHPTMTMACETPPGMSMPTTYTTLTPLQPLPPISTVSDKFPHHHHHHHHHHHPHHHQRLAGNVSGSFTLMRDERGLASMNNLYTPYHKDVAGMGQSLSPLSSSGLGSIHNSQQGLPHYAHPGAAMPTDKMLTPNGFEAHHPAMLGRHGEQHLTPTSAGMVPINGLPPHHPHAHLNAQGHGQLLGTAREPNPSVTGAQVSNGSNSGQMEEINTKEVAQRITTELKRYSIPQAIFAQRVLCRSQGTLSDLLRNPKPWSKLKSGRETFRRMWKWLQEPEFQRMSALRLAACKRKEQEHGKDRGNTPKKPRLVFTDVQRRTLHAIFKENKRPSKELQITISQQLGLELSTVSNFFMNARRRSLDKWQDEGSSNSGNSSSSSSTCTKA
Sequence of Hypoxia-inducible factor 1-alpha (Homo sapiens) (Q16665 whole entry, looked up): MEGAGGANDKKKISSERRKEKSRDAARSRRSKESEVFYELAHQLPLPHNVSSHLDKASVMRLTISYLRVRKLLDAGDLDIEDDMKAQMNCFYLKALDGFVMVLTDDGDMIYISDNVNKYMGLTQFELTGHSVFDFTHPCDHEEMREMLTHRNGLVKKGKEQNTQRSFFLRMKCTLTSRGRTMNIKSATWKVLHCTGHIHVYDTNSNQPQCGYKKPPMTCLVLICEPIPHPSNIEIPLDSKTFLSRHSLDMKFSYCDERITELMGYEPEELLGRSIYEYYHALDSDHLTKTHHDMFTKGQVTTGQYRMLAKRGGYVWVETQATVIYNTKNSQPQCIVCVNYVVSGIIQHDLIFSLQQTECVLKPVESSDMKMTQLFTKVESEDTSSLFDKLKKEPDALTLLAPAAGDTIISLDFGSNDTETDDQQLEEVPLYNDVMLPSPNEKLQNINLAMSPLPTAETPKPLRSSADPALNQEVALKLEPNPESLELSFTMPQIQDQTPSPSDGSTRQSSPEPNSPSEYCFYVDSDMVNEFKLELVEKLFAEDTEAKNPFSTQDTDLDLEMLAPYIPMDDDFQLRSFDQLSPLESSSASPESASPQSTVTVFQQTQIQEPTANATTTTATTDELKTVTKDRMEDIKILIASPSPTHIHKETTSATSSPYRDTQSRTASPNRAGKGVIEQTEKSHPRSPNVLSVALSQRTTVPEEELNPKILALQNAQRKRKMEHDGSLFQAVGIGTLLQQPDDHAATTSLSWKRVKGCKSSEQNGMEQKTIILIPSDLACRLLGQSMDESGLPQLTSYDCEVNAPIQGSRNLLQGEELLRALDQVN
Sequence of Transcription factor Sp1 (Homo sapiens) (P08047 whole entry, looked up): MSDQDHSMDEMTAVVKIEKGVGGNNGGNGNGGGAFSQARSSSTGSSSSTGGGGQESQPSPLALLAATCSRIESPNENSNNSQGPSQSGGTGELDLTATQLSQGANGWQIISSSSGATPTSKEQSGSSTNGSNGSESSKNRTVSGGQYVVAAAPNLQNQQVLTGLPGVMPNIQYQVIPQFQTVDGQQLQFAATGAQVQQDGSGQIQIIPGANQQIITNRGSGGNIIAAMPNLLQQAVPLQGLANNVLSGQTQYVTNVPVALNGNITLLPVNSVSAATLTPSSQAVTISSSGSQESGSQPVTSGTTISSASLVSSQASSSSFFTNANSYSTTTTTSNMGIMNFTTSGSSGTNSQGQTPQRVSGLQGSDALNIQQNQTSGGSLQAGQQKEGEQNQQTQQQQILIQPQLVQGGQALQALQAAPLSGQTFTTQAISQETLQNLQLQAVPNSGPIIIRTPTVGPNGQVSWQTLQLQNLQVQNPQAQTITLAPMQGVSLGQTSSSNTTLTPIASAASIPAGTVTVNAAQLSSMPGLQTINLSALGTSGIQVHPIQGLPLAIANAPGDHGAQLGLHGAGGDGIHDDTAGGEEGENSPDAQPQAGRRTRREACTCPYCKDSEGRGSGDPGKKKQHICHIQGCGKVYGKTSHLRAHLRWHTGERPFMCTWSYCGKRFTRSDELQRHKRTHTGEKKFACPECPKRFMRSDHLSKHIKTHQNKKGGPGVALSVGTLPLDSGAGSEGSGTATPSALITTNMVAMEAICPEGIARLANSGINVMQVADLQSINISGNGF
Sequence of Paired box protein Pax-6 (Homo sapiens) (P26367 whole entry, looked up): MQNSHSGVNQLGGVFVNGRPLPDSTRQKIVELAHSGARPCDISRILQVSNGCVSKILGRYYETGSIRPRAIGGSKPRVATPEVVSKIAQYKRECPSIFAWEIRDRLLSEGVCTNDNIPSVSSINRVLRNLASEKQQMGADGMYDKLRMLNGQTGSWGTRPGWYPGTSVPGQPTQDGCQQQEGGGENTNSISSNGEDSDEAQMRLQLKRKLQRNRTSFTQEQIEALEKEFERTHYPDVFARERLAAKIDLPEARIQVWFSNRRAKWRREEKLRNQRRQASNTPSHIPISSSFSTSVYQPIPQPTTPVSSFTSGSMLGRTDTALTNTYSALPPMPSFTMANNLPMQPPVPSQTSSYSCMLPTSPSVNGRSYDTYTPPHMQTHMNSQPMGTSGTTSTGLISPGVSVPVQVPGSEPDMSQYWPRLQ

C=CC(=O)OCC(F)(F)C(F)(F)C(F)(F)C(F)(F)C(F)(F)C(F)(F)C(F)(F)C(F)F
active: [8] 218 µM | [10] 38.3 µM | [13] 271 µM
not listed: [18] | [19] | [20]
inactive: all other assays above

NS(=O)(=O)C(F)(F)C(F)(F)C(F)(F)C(F)(F)C(F)(F)C(F)(F)F
active: [10] 41 µM | [11] 50.2 µM
not listed: [6] | [19] | [20]
inactive: all other assays above

O=C(F)C1(F)C(F)(F)C(F)(F)C(F)(F)C(F)(F)C1(F)F
not listed: [6] | [18] | [20]
inactive: all other assays above

O=C(O)C(F)(F)C(F)(F)C(F)(F)OC(F)(C(F)(F)F)C(F)(F)F
active: [10] 39.8 µM | [11] 45.9 µM
not listed: [18] | [19]
inactive: all other assays above

O=C(O)C(F)(F)C(F)(F)C(F)(F)OC(F)(F)F
not listed: [19]
inactive: all other assays above
